Experimental data published in PubChem BioAssay (NCATS).
Active and inactive are the calls of the source. Calls come from the whole dose curve; as a rule, active = well fitted activation curve with a large enough effect; inconclusive = small, poorly fitted or top-dose-only effect; inactive = no such curve, though single readings can be large or run the other way.
Potency is the fitted concentration of half-maximal effect.

What follows are compounds tested against Cytochrome P450 3A4 (Homo sapiens) (UniProt P08684) (assay: qHTS Assay for Activators of Cytochrome P450 3A4 (AID 885; note: nearly all actives have a fitted effect of over 65% in size)). Conditions: recombinant CYP3A4, Luciferin-PPXE luminescence, 60 min; series mostly up to 57.1 µM; activity change, positive = activation: at the top concentration.
Chain of Cytochrome P450 3A4 (Homo sapiens) (P08684 whole entry, looked up): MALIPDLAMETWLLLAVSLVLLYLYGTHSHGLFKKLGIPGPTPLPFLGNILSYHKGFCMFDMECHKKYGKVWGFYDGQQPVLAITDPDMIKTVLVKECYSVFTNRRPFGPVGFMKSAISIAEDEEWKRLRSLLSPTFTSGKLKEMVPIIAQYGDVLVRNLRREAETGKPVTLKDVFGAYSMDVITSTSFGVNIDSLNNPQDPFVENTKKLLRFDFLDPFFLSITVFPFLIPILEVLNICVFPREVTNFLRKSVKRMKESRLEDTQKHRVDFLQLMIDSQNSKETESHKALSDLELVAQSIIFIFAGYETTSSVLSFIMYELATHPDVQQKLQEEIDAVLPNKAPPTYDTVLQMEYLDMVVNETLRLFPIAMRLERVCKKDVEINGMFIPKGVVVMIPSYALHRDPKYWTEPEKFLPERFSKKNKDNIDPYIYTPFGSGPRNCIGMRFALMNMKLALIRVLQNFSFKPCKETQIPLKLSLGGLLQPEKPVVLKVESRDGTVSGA
Description: NIH Molecular Libraries Screening Centers Network [MLSCN]
NIH Chemical Genomics Center [NCGC]
The P450 gene superfamily is involved in the metabolism and clearance of xenobiotics. This assay used human CYP3A4 to measure the dealkylation of luciferin-6' phenylpiperazinylyl (Luciferin-PPXE; […]) to luciferin. The luciferin is then measured by luminescence after the addition of a luciferase detection reagent. Luciferin-PPXE concentration in the assay was equal to its KM for CYP3A4. Inhibitors and some substrates limit the production of luciferin, and decrease measured luminescence; activators increase the production of luciferin and luminescence.
NCGC Assay Protocol Summary:
Two uL of enzyme and substrate mix (final concentrations: 20nM CYP3A4, 25uM Luciferin-PPXE, 200mM KPO4) were dispensed into a white, solid bottom 1536-well microtiter plate. 23nL of compound was transferred by a pin tool. The plate was incubated at RT for 10 min. Two uL of an NADPH regeneration solution (Promega supplied reagent) was dispensed and the reaction was allowed to continue for 60 min at RT. Then the reaction was stopped by reconstituted luciferin detection buffer. After another 20 min of incubation the plate was read on the ViewLux (Perkin Elmer) at 60 sec exposure and 2x2 binning. This protocol was carried out with Promega-Glo reagents and further information can be found at http://www.promega.com/tbs/tb325/tb325.pdf. Data were normalized to the to AC100 inhibition (57 uM ketoconazole).
Keywords: P450, CYP2D6, Luciferase, MLSMR, MLSCN, NIH Roadmap, qHTS, NCGC
For COCCNc1ncnc2ccc(-c3cccnc3)cc12, the “activity change, positive = activation” value was -86.1% (inactive).
O=c1c(-c2ccccc2)nc2cnc(N3CCNCC3)nc2n1C1CC1 was tested, and the “activity change, positive = activation” value was -73.9% (inactive).
N#Cc1cccc(-c2nc(N3CCNCC3)c3ccccc3n2)c1 was tested, and the “activity change, positive = activation” value was -70.7% (inactive).
O=C(c1ccncc1)N1CCC[C@@]2(CCN(c3ncccn3)C2)C1 was tested, and the “activity change, positive = activation” value was -55.5% (inactive).
COC(=O)N1CCC[C@@]2(CCN(c3ccncc3)C2)C1 was tested, and the “activity change, positive = activation” value was -81.3% (inactive).
In the case of COC(=O)N1CCC2(CC1)CN(C(c1ccccc1)c1ccccc1)C2, the Potency is reported as 794 nM (active).
With O=c1cnc2cnc(N3CCOCC3)nc2n1CCc1ccccc1 the “activity change, positive = activation” value was -39.7% (inactive).
With Cc1noc(C)c1-c1cc(Nc2ccc(F)cc2)ncn1 the “activity change, positive = activation” value was -40.2% (inactive).
For CN(C)c1ccc(-c2ccc3ncnc(N4CCNCC4)c3c2)cc1, the “activity change, positive = activation” value was -62.5% (inactive).
With NCCC(=O)NCCc1cnc[nH]1 the “activity change, positive = activation” value was -45.4% (inactive).
For CN1CCN(c2nc(-c3cccc(C#N)c3)nc3ccccc23)CC1, the “activity change, positive = activation” value was -65% (inactive).
In the case of CS(=O)(=O)Nc1cccc(-c2cncnc2Nc2ccc(F)cc2)c1, the “activity change, positive = activation” value is reported as -116% (inactive).
N#Cc1ccccc1-c1ccc2ncnc(N3CCNCC3)c2c1 was tested, and the “activity change, positive = activation” value was -54% (inactive).
In the case of COCCn1c(=O)c(-c2ccc(F)cc2)nc2cnc(OCc3ccccc3)nc21, the “activity change, positive = activation” value is reported as -52.1% (inactive).
In the case of O=S(=O)(c1ccccc1)N1CCC[C@@]2(CCN(c3ccncc3)C2)C1, the “activity change, positive = activation” value is reported as -92.5% (inactive).
In the case of Cc1noc(C)c1-c1cc(NCc2cccs2)ncn1, the “activity change, positive = activation” value is reported as -47.4% (inactive).
With CN(Cc1ccco1)c1ncnc2ccc(-c3ccccc3Cl)cc12 the “activity change, positive = activation” value was -68.2% (inactive).
For Cc1noc(C)c1-c1nccc(NCc2cccnc2)n1, the “activity change, positive = activation” value was -89.8% (inactive).
COCC(=O)N1CCC[C@@]2(CCN(Cc3ccc(C#N)cc3)C2)C1 was tested, and the “activity change, positive = activation” value was -30.1% (inactive).
With CN1CCN(c2ncncc2-c2ccccc2C(F)(F)F)CC1 the “activity change, positive = activation” value was -53.8% (inactive).
Cc1ccccc1-c1nc(N2CCN(C)CC2)c2ccccc2n1 was tested, and the “activity change, positive = activation” value was -73.4% (inactive).
For CC(C)=CCc1c2c(c3occ(-c4ccc(O)c(O)c4)c(=O)c3c1O)C=CC(C)(C)O2, the “activity change, positive = activation” value was -45.5% (inactive).
COc1cccc(-c2cncnc2N(C)Cc2ccco2)c1 was tested, and the “activity change, positive = activation” value was -103% (inactive).
O=C(c1ccncc1)N1CCC[C@@]2(CCN(c3ccccn3)C2)C1 was tested, and the “activity change, positive = activation” value was -84.4% (inactive).
In the case of CCCn1c(-c2ccc(F)cc2)nc2c(NCCCCN3CCCC3)nc(C)nc21, the “activity change, positive = activation” value is reported as -69.5% (inactive).
For c1ccc(-c2ccc(N3CC4(CCNCC4)C3)cc2)cc1, the “activity change, positive = activation” value was -31% (inactive).
Cc1nc(NCc2ccccc2)c2nc(-c3ccccc3)n(C3CCN(Cc4ccccc4)C3)c2n1 (stereo not given) was tested, and the “activity change, positive = activation” value was -104% (inactive).
In the case of O=c1c(-c2ccc(F)cc2)nc2cnc(N3CCNCC3)nc2n1Cc1ccc(F)cc1, the “activity change, positive = activation” value is reported as -97.3% (inactive).
For COc1ccc(-n2c(=O)c(-c3cccs3)nc3cnc(OC)nc32)cc1, the “activity change, positive = activation” value was -77% (inactive).
For O=C(Oc1ccccc1)N1CCC2(CCCN(c3ccccc3)C2)CC1, the “activity change, positive = activation” value was -33.7% (inactive).
In the case of COCCn1c(=O)c(-c2cccs2)nc2cnc(N(C)C)nc21, the “activity change, positive = activation” value is reported as -71.7% (inactive).
In the case of O=c1c(-c2cccs2)nc2cnc(N3CCOCC3)nc2n1Cc1ccc(F)cc1, the “activity change, positive = activation” value is reported as -36% (inactive).
In the case of COCCN(CCOC)c1nc(C)nc2c1nc(-c1ccccc1)n2CC1CCN(C)CC1, the “activity change, positive = activation” value is reported as -41.1% (inactive).
For CCCn1c(C)nc2c(NC3CCN(Cc4ccccc4)C3)nc(C)nc21 (stereo not given), the “activity change, positive = activation” value was -52.1% (inactive).
In the case of Cc1nc(NC2CCCCC2)c2nc(-c3ccccc3)n(C(C)CN(C)C)c2n1 (stereo not given), the “activity change, positive = activation” value is reported as -81.2% (inactive).
In the case of CS(=O)(=O)N1CCC[C@@]2(CCN(Cc3nccs3)C2)C1, the “activity change, positive = activation” value is reported as -45.1% (inactive).
In the case of CNc1ncnc2ccc(-c3ccccc3CN(C)C)cc12, the “activity change, positive = activation” value is reported as -77.8% (inactive).
With COc1ccccc1-c1ccc2ncnc(N3CCN(C)CC3)c2c1 the “activity change, positive = activation” value was -96.9% (inactive).
With COCCN(CCOC)c1nc(C)nc2c1nc(-c1ccccc1)n2CCN1CCCC1 the “activity change, positive = activation” value was -53% (inactive).
In the case of CN1CCN(c2ncc3nc(-c4cccs4)c(=O)n(CCC#N)c3n2)CC1, the “activity change, positive = activation” value is reported as -37.9% (inactive).
